PMC12864922, “TDP-43 directly inhibits mRNA accumulation in neurites through modulation of mRNA stability”
In all, about 9,900 sequences were measured (“r (bound/input frequency ratio)”: median about 0.7, highest 2% from about 6.5 on). This is one part of a sample in which the highest values are shown more often than they occur.

B1: ENSMUSG00000004113.29|Cacna1b (ssRNA)
RNA: GGGAGUUCUACAGUCCGACGAUCGCUUCGAUAUCCGCAUGCUACACUCACCUUUGAAGAGGCAGUGGCCACCAACUCUGGCCGCUCCUCCAGGACUUCCUAUGUGUCCUCCCUCACUUCCCAAUCCCACCCUCUCCGCCGUGUACCCAAUGGCUAUCACUGCACUUUGGGACUCAGCACUGGCGUCCGGGCGCGGCACAGCUACCACCACCCCGAUCAGGACCACUGGUGCUAGCUGCACCACGACCACCCAUGUACCAGCUCCAUGGGUGAGGGUUCCAGUUGAUGAGUUUUAUCAUCCGCUCUCUUGCGGUCGCACUAGUGUGGAAUUCUCGGGUGUCAAGG
B2: ENSMUSG00000034801.222|Sos2 (ssRNA)
RNA: GGGAGUUCUACAGUCCGACGAUCGCUUCGAUAUCCGCAUGCUAUGUAAGUCUGGAACAAAAGUGUCUUAUGGCAUAAGAACCAACUGCCAUUGUCAAACCUAUUAACUGUCUUUAAUCUCGUGUUAACUGAAAUUUUUGAAAAGUUUUUCCAGAUUAGUAAUAUUUAAACAGAAAAUACUUUAAAAAGCUUUAUUAAAUUUUUUAAUCAGGAUAAAGCUUUGCCAUUUGGAUACUAUCAUUCAAAGUGAUCAAGGUAUGUAUGUUAUGCUGAUAGUGCAGUAGCAGCCAUUGUAAAGUAGCCACUCUUGCGGUCGCACUAGUGUGGAAUUCUCGGGUGUCAAGG
B3: ENSMUSG00000061578.107|Ksr2|134:138;220:225 (ssRNA)
RNA: GGGAGUUCUACAGUCCGACGAUCGCUUCGAUAUCCGCAUGCUAGGCCUCUCUGGGGACCAGUCCCUGGCCUUCACCCUUCUCCCAUUUUGUAAGAACACUGUUCUAACUCACCUCAUGCCCACGCUACCCUGGGCAACUGGAGAACACCAUAGCGUUUCAGCUGAUGUGACAUUUGCACACACCUUUACCAGUUCACCAUCAUUCAUGGCUUCCCCCAAAGUCCCGAGUCCUGAGAACCGGGGCUGUGGCAAGAGAGUUCUGCACACAUCUCUCUGUGGGGCUAGCAAUGCCGGGGUUAAGUUCUCUUGCGGUCGCACUAGUGUGGAAUUCUCGGGUGUCAAGG
B4: ENSMUSG00000031028.253|Tub (ssRNA)
RNA: GGGAGUUCUACAGUCCGACGAUCGCUUCGAUAUCCGCAUGCUAAGCUCUUGCCUGUGUGCCAUCUGUGAGAAGCUUCUUGGAGCUGAGACACCAGAGGGAAGCAAAGAGCAUUUAGACAUUGCUUUUUGCUUUGAAAUAGAUAUGUUUGGAAACGCUAAGUAGAAGUUUAAAAAGUAGAGUCAUGUAGAGUCAUGCUUUGAAUAUGUGGGUCAUGCUUUAGAUAUGAAGAGGCUAUGCAGGUAAGGAGGCUGGAUUGAUGUAAAUGGAAGUAGUACUUUAAGAAAGCUCUAGAUUUCCCAGGUCUCUUGCGGUCGCACUAGUGUGGAAUUCUCGGGUGUCAAGG
B5: ENSMUSG00000031028.56|Tub|187:199;217:221 (ssRNA)
RNA: GGGAGUUCUACAGUCCGACGAUCGCUUCGAUAUCCGCAUGCUACCAAGGUCAACACACAUGCCCAGUCCUGGGUCAGUCCCCUGCUGCAGUGGUGUUAUCACACCGGAAAGCCUCUUCACCUGGAGGUACAGAGGGAGAGGAAGCACAAGCCUGGCUGCUGUGGCUCAGCCAUCCACUCAGCCUACGAGUCAGAGACAGUGGGUGUCCCGGGAAGCAGGGGUACAGUGACACACACACAUACUACAGGGCACUCAAGCUCAUACUAGAAAAAGCUCUGGUGGUCAGCAGAAAGCACUCCCACUCUCUUGCGGUCGCACUAGUGUGGAAUUCUCGGGUGUCAAGG
B6: ENSMUSG00000043670.83|Diras1 (ssRNA)
RNA: GGGAGUUCUACAGUCCGACGAUCGCUUCGAUAUCCGCAUGCUAAUCCCAGUCAGGCCCAGAGAGGUUACCUUGCCUCUCCAUCUCUGUCCCUGUGUGCCCAGCCAUGCCCACUGUCCCUGUCCCUCACAUUCUAUCACUGUGACCUCUGGGGAGUGCCCAUUGACCUCAUCUUCCUUCACUAAUAUCUUAUUUCUUUCACCUGAUCCUGUCCUUUCCCCGUGACCUCUGACCUGUGGCCUUCCCUGGGUCCAGAACACCCCUGUCCUCUCCUGUCUGCACACCAGGGUGGAUGGGCCCGAGGGCUCUUGCGGUCGCACUAGUGUGGAAUUCUCGGGUGUCAAGG
B7: ENSMUSG00000028439.194|Fam219a (ssRNA)
RNA: GGGAGUUCUACAGUCCGACGAUCGCUUCGAUAUCCGCAUGCUAAGCCUAUCUGUCCAGGGAACCAGAUUGGUGUCCGAGAUGAGGAAAUGGCUGUGGCCUGGGAAAUCAGUGAGAGGCCGCUUGGGAAUGAGAAUGCAGUGGACUGAAAGCACAGCCUGGCCAUCUGGAACCUGGGUUCUGGUCCCAGCCUCGGCAUUCUCCCUGAGCUCCUAAGCAAUUCCCAGGCUUCUCUAGGGCUUCAGUUCUCACAACUGGAAAAUAAAGAGUAGCUGACAUCACCGACAGAGUCUUUUCAUACCAGACUCUUGCGGUCGCACUAGUGUGGAAUUCUCGGGUGUCAAGG
B8: ENSMUSG00000031028.89|Tub (ssRNA)
RNA: GGGAGUUCUACAGUCCGACGAUCGCUUCGAUAUCCGCAUGCUAGUACAGGGCACUCAAGCUGUAUGUAGAAAAAGCUCUGGUGGUCAGCAGAAAGCACUCCCACUUCAAAAGGGCCCAUUAGGCCCAAAGGGGGUUAGGAGUGGUAGGGAUAGGUGCGUGGCAGGUCCCUGCUAGGAUUGCAGGGGCCUGGCCAUGUGUAUUAGCUGGAGGCUUAGAAUGCUAGCUCAUUUGUUGCUACAGAUUUGCCCAGUGCUUGCACACGUAAGAACCCAGCUCUCAAGGCCAAAUAUCUGAGUGGAUGGCUCUUGCGGUCGCACUAGUGUGGAAUUCUCGGGUGUCAAGG
B9: ENSMUSG00000034801.36|Sos2 (ssRNA)
RNA: GGGAGUUCUACAGUCCGACGAUCGCUUCGAUAUCCGCAUGCUAGCAGAAUUCAAGCCCUCUCUUACCAAAGCUGCCACCAAAGACUUACAAACGGGAGCUUUCCCACCCGCCACUGUAUAGACUGCCUCUGCUGGAAAAUGCAGAAACUCCUCAAUGACCUUGGCCAUAUGUAGUCAUUGACACUGGAAUAGUAUUUGUAAAGGUUUUUAAUUUAUUCAAAAAGACAUAGUAUUUUAGUACUUUUUACAGAAAUGCUACUGAUUAAAUAAGCUCUUAAGAAUUAGUAAACUUGUUGGAUGGCACUCUUGCGGUCGCACUAGUGUGGAAUUCUCGGGUGUCAAGG
B10: ENSMUSG00000043670.328|Diras1 (ssRNA)
RNA: GGGAGUUCUACAGUCCGACGAUCGCUUCGAUAUCCGCAUGCUAUAGCCAGCCCAGGGCCCCCACAGCUGCCACCUGCUCCCAAGCCCCGGGAGUGGCUCCUGGCUGGACAGGGGGUCACAGCCCUUUCUCAGGGACACACCCUGAUAGCACAAUCUCUGGGCCACCCCAGGCUUCUCCUGGCUGGCCUUGCCCAUCCUGGGGAGAACCGGGCUGGGUGGCAGGGGAGGCCGGAGCCCACCCUGGCUGCUGGCCAACCUGCCCAGGCAUCUCUGGUGCUGGGGACCCCGCCAGGCCUCGCUUGCCUCUUGCGGUCGCACUAGUGUGGAAUUCUCGGGUGUCAAGG
B11: ENSMUSG00000043670.175|Diras1 (ssRNA)
RNA: GGGAGUUCUACAGUCCGACGAUCGCUUCGAUAUCCGCAUGCUAAGUCCCUGUGUGCGGUGAUAGGACUAGUGGCUGCUGCCCUAGGGCUCUGACAGAAUCUGAGCCUCUUUGCUGGUCAUGUGUACUCUGGAGACUGUCCCCCAUGUCUGCCCUGAGUUACGGAGCCCCUGUGGUAUCUGCGAGACUGUCCAGGAGACUUGAGUGGCUCCUGGGCCUGUGUCCCACCCAGAUGAGGGUGACUUAGAAUUCUGUGUUUAUGUGCCUGUGUGUGUGGAUGGGUGUGUGUCUGUCUUGGGAUGGGGCUCUUGCGGUCGCACUAGUGUGGAAUUCUCGGGUGUCAAGG
B12: ENSMUSG00000043670.177|Diras1 (ssRNA)
RNA: GGGAGUUCUACAGUCCGACGAUCGCUUCGAUAUCCGCAUGCUACGGUGAUAGGACUAGUGGCUGCUGCCCUAGGGCUCUGACAGAAUCUGAGCCUCUUUGCUGGUCAUGUGUACUCUGGAGACUGUCCCCCAUGUCUGCCCUGAGUUACGGAGCCCCUGUGGUAUCUGCGAGACUGUCCAGGAGACUUGAGUGGCUCCUGGGCCUGUGUCCCACCCAGAUGAGGGUGACUUAGAAUUCUGUGUUUAUGUGCCUGUGUGUGUGGAUGGGUGUGUGUCUGUCUUGGGAUGGGGUGUUCUUGCACCCUCUUGCGGUCGCACUAGUGUGGAAUUCUCGGGUGUCAAGG
B13: ENSMUSG00000043670.176|Diras1 (ssRNA)
RNA: GGGAGUUCUACAGUCCGACGAUCGCUUCGAUAUCCGCAUGCUAUGUGUGCGGUGAUAGGACUAGUGGCUGCUGCCCUAGGGCUCUGACAGAAUCUGAGCCUCUUUGCUGGUCAUGUGUACUCUGGAGACUGUCCCCCAUGUCUGCCCUGAGUUACGGAGCCCCUGUGGUAUCUGCGAGACUGUCCAGGAGACUUGAGUGGCUCCUGGGCCUGUGUCCCACCCAGAUGAGGGUGACUUAGAAUUCUGUGUUUAUGUGCCUGUGUGUGUGGAUGGGUGUGUGUCUGUCUUGGGAUGGGGUGUUCUCUCUUGCGGUCGCACUAGUGUGGAAUUCUCGGGUGUCAAGG
B14: ENSMUSG00000043670.181|Diras1 (ssRNA)
RNA: GGGAGUUCUACAGUCCGACGAUCGCUUCGAUAUCCGCAUGCUACCCUAGGGCUCUGACAGAAUCUGAGCCUCUUUGCUGGUCAUGUGUACUCUGGAGACUGUCCCCCAUGUCUGCCCUGAGUUACGGAGCCCCUGUGGUAUCUGCGAGACUGUCCAGGAGACUUGAGUGGCUCCUGGGCCUGUGUCCCACCCAGAUGAGGGUGACUUAGAAUUCUGUGUUUAUGUGCCUGUGUGUGUGGAUGGGUGUGUGUCUGUCUUGGGAUGGGGUGUUCUUGCACCACUUUGUGUUCUUAGUGAGACCACCUCUUGCGGUCGCACUAGUGUGGAAUUCUCGGGUGUCAAGG
B15: ENSMUSG00000043670.180|Diras1 (ssRNA)
RNA: GGGAGUUCUACAGUCCGACGAUCGCUUCGAUAUCCGCAUGCUACUGCUGCCCUAGGGCUCUGACAGAAUCUGAGCCUCUUUGCUGGUCAUGUGUACUCUGGAGACUGUCCCCCAUGUCUGCCCUGAGUUACGGAGCCCCUGUGGUAUCUGCGAGACUGUCCAGGAGACUUGAGUGGCUCCUGGGCCUGUGUCCCACCCAGAUGAGGGUGACUUAGAAUUCUGUGUUUAUGUGCCUGUGUGUGUGGAUGGGUGUGUGUCUGUCUUGGGAUGGGGUGUUCUUGCACCACUUUGUGUUCUUAGUGACUCUUGCGGUCGCACUAGUGUGGAAUUCUCGGGUGUCAAGG
B16: ENSMUSG00000043670.182|Diras1 (ssRNA)
RNA: GGGAGUUCUACAGUCCGACGAUCGCUUCGAUAUCCGCAUGCUAGGCUCUGACAGAAUCUGAGCCUCUUUGCUGGUCAUGUGUACUCUGGAGACUGUCCCCCAUGUCUGCCCUGAGUUACGGAGCCCCUGUGGUAUCUGCGAGACUGUCCAGGAGACUUGAGUGGCUCCUGGGCCUGUGUCCCACCCAGAUGAGGGUGACUUAGAAUUCUGUGUUUAUGUGCCUGUGUGUGUGGAUGGGUGUGUGUCUGUCUUGGGAUGGGGUGUUCUUGCACCACUUUGUGUUCUUAGUGAGACCACAGUGUACUCUUGCGGUCGCACUAGUGUGGAAUUCUCGGGUGUCAAGG

Target: TDP-43 (Homo sapiens, UniProt Q13148 1-414)
Sequence (Q13148 whole entry): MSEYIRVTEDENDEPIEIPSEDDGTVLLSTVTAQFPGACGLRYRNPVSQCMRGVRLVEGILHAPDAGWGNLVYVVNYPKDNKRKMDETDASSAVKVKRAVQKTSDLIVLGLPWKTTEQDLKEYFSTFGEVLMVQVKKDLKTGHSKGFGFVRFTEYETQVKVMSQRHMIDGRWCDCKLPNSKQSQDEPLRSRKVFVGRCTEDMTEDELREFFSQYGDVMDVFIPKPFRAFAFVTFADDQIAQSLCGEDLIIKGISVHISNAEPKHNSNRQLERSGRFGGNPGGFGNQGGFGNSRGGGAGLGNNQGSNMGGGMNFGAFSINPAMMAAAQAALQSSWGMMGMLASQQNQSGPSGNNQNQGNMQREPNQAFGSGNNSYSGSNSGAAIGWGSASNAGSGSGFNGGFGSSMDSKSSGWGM
Experiment: RNA Bind-n-Seq with designed 260-mer pool; 25 mM Tris-HCl, 150 mM KCl, 3 mM MgCl2, BSA (printed 500 mg/mL), 20 units/mL SUPERase IN; pH not stated; 500 nM RNA pool, 1 h, 4 C; TDP-43 5, 50, 500 nM; high values mean tight binding
Conditions: protein: recombinant; tags: SBP (GST cleaved off with PreScission; pGEX-GST-SBP)
Procedure, shortened: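 The incubation lasted 1 h at 4 °C and used 500 nM of an in vitro-transcribed 260-nt 3′ UTR oligo pool with recombinant SBP-tagged TDP-43 at 5, 50 or 500 nM immobilized on streptavidin beads. It took place in 25 mM Tris-HCl, 150 mM KCl, 3 mM MgCl2, BSA and SUPERase IN. Bound RNA was washed, eluted with biotin, converted to cDNA, PCR-amplified and sequenced to give R, each oligo's normalized abundance in the bound sample divided by that in input. Two independent protein batches provided the duplicates.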

Binder	binding signal
B1	0.399 R (bound/input frequency ratio)
B2	0.0419 R (bound/input frequency ratio)
B3	0.895 R (bound/input frequency ratio)
B4	2.03 R (bound/input frequency ratio)
B5	1.06 R (bound/input frequency ratio)
B6	2.21 R (bound/input frequency ratio)
B7	0.186 R (bound/input frequency ratio)
B8	4.96 R (bound/input frequency ratio)
B9	0.12 R (bound/input frequency ratio)
B10	0.177 R (bound/input frequency ratio)
B11	6.15 R (bound/input frequency ratio)
B12	6.1 R (bound/input frequency ratio)
B13	6.8 R (bound/input frequency ratio)
B14	6.26 R (bound/input frequency ratio)
B15	6.66 R (bound/input frequency ratio)
B16	5.77 R (bound/input frequency ratio)
